# Measured values from PubChem BioAssay (NCATS).
# Results filed as inconclusive are left out. Entries that show only a call come without a potency. The source made the active and inactive calls. Calls come from the whole dose curve; as a rule, active = well fitted curve in the direction sought with a large enough effect; inconclusive = small, poorly fitted or top-dose-only effect, or another doubt; inactive = no such curve, though single readings can be large; an effect the other way counts as inactive or inconclusive.
# System: not listed separately
# Assay: qHTS for Inhibitors of the Aldehyde Dehydrogenase Family (ALDH1A2, ALDH1A3, ALDH2, ALDH3A1) (AID 2061307); note: nearly all actives have a fitted effect of over 50% in size; for potency: test system not described further here
# Conditions: ALDH inhibition qHTS; series mostly up to 50.3 µM
# Potency is the fitted concentration of half-maximal effect.
row,Compound,Potency
1,OC[C@H]1O[C@@H](OC(CCCCc2ccc(O)cc2)CCc2ccc(O)cc2)[C@H](O)[C@@H](O)[C@@H]1O (stereo not given in full),inactive
2,C[C@@H]1O[C@@H](O[C@@H]2[C@@H](O)[C@@H](O[C@]3(CO)O[C@H](CO)[C@@H](O)[C@@H]3OC(=O)/C=C/c3ccc(O)cc3)O[C@H](CO)[C@H]2OC(=O)/C=C/c2ccc(O)cc2)[C@H](O)[C@H](O)[C@H]1O[C@@H]1O[C@@H](C)[C@H](O[C@@H]2OC[C@](O)(CO)[C@H]2O)[C@@H](O)[C@H]1O,inactive
3,COC(=O)C1=CO[C@@H](O[C@@H]2O[C@H](COC(=O)/C=C/c3cc(OC)c(O)c(OC)c3)[C@@H](O)[C@H](O)[C@H]2O)[C@@H]2C(CO)=CC[C@H]12,inactive
4,O=C(/C=C/c1ccc(O)c(O)c1)O[C@H]1[C@H](OC2CCCCC2O)O[C@H](CO)[C@@H](O)[C@@H]1O (stereo not given in full),inactive
5,O=C(NCCCCCCCCNC(=O)C(Cl)Cl)C(Cl)Cl,8.91 µM (active)

# Molecular target: Aldehyde dehydrogenase, mitochondrial (Homo sapiens) (UniProt P05091)
# Assay: qHTS for Inhibitors of the Aldehyde Dehydrogenase Family (ALDH2) Primary screen (AID 2061308); note: nearly all actives have a fitted effect of over 55% in size
# Conditions: ALDH2 enzyme inhibition qHTS, 1536-well; series mostly up to 56 µM
row,Compound,Potency
1,OC/C=C/C=C/[C@H]1Cc2cc(O)cc(O)c2O1,inactive
2,C=C1C(=O)OC2C1CCC(=C)C1CC(OC(C)=O)C(=C)C12 (stereo not given),inactive
3,CCOC(=O)C1=C(N)Oc2ccc(Br)cc2C1C(C#N)C(=O)OCC (stereo not given),inactive
4,COc1cccc(-c2ccc(NC(=O)C3=C(C(=O)O)CCC3)c(F)c2)c1,inactive
5,Cn1cc(Nc2cnccc2C(=O)O)c2cccnc21,inactive
6,Cn1cc(-c2ccc3ncc(Cc4ccc5ncccc5c4)n3n2)cn1,inactive
7,OC[C@@]1(O)CO[C@@H](OC[C@H]2O[C@@H](Oc3c[nH]c4ccccc34)[C@H](O)[C@@H](O)[C@@H]2O)[C@@H]1O,inactive
8,C=C1C(=O)OC2CC(C)=C(C(C)CCCO)C(O)C12 (stereo not given),inactive
9,Clc1ncoc1-c1c[nH]c2ccccc12,inactive
10,CC1=CC(=O)C(=C(C)C)CC2C(C)(O)CCC12O (stereo not given),inactive
11,O=C(OC1C=C(CO)C2C(OC3OC(CO)C(O)C(O)C3O)OC=CC12O)c1ccc(O)cc1 (stereo not given),inactive
12,COc1ccc(-c2ccn(CC[C@](C)(C(=O)NO)S(C)(=O)=O)c(=O)c2)c(F)c1,inactive
13,OC[C@H]1O[C@@H](OC(CCCCc2ccc(O)cc2)CCc2ccc(O)cc2)[C@H](O)[C@@H](O)[C@@H]1O (stereo not given in full),inactive
14,COC(=O)c1c(C)cc(OC(=O)c2c(C)cc(OC)cc2OC)cc1O[C@@H]1O[C@H](CO)[C@@H](O)[C@H](O)[C@H]1O,inactive
15,CC1=C2CC3C(CCC3(C)O)C(C)(O)CC2OC1=O (stereo not given),inactive
16,Cn1cc(-c2ccncc2)c(-c2ccc(OCc3ccc4ccccc4n3)cc2)n1,inactive
17,Cc1[nH]c(/C=C2\C(=O)Nc3cc(-c4ccccc4)ccc32)c(C)c1CCC(=O)O,inactive
18,O=C1NC(=O)C(c2cn(-c3ccccc3)nc2-c2ccc(F)cc2)N1 (stereo not given),inactive
19,Oc1ccc(Nc2nc(-c3ccc(Cl)cc3)cs2)cc1,inactive
20,CC1(C)O[C@@]2(C)CC[C@@H]1C[C@@H]2OC1OC(CO)C(O)C(O)C1O (stereo not given in full),inactive
21,CC(CC(C)O[C@@H]1O[C@H](CO)[C@@H](O)[C@H](O)[C@H]1O)OC(=O)/C=C/c1ccc(O)cc1 (stereo not given in full),inactive
22,C[C@@H]1O[C@@H](O[C@@H]2[C@@H](O)[C@@H](O[C@]3(CO)O[C@H](CO)[C@@H](O)[C@@H]3OC(=O)/C=C/c3ccc(O)cc3)O[C@H](CO)[C@H]2OC(=O)/C=C/c2ccc(O)cc2)[C@H](O)[C@H](O)[C@H]1O[C@@H]1O[C@@H](C)[C@H](O[C@@H]2OC[C@](O)(CO)[C@H]2O)[C@@H](O)[C@H]1O,inactive
23,Cc1ccc(CN2CCNCC2)cc1NC(=O)CNc1ccc(F)c(F)c1,inactive
24,C=CC(=O)Nc1cccc(Nc2nc(Nc3ccc(Oc4ccnc(C(=O)NC)c4)cc3)ncc2F)c1,inactive
25,COC(=O)C1=CO[C@@H](O[C@@H]2O[C@H](COC(=O)/C=C/c3cc(OC)c(O)c(OC)c3)[C@@H](O)[C@H](O)[C@H]2O)[C@@H]2C(CO)=CC[C@H]12,inactive
26,O=C(O)c1cn(C2CC2)c2cc(N3C[C@@H]4C[C@H]3CN4)c(F)cc2c1=O,inactive
27,COc1ccc(NC(=O)c2ccc(-c3ccc(C(N)=O)cc3C)cc2)cc1N1CCN(C)CC1,inactive
28,C/C=C/C=C/c1cc2c(C=O)c(O)c(CC=C(C)C)cc2o1,28.2 µM (active)
29,COc1cc2ncc(-c3ccccc3)nc2cc1OC,inactive
30,CCOC(=O)C1=C(N)Oc2ccc(Cl)cc2C1C(C#N)C(=O)OCC (stereo not given),inactive
